# TWEAK Fn14 block: blocks TWEAK-Fn14 interaction in a reporter cell assay | TWEAK-stimulated Fn14 reporter cells, luciferase luminescence, 8 h | inhibition, % at 10 µM | hit rate 2% among 360,000; in the data active = inhibition above about 50%
# HSP90 refold inh: inhibitors of HSP90 luciferase refolding in rabbit reticulocyte lysate; AID 1789; hit rate 0.91% among 290,000; inhibition, % at 5.6 µM; luciferase refolding luminescence, 3 h;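 active = inhibition above the screen-wide mean plus 3 SD, computed separately per campaign, cut at about 16% in these data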;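 note: inhibitors lower the luminescence because luciferase stays unfolded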
# LGR2 antag: blocks bursicon-induced cAMP signaling via Drosophila LGR2; inhibition, % at 9.99 µM; HEK293 LGR2, CRE-luciferase, bursicon-stimulated, 4 h; hit rate 0.35% among 380,000;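 active = drop in luminescence signal, shown as inhibition above about 50% in the replicate tests, limit read from the data, passing the limit was not always enough; inconclusive = probably only some replicates passing the limit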;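 note: agonist challenge used bursicon conditioned medium at about half maximal strength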
# TROY signal inh: blocks TROY-dependent signaling in reporter cells; Q293 LMP1-TROYcd NF-kB luciferase reporter, 4 h; hit rate 0.98% among 360,000; inhibition, % at 10 µM; AID 1347056;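 active = compounds whose plate-normalised and pattern-corrected inhibition of the luciferase reporter signal at the single screening dose is 50% or more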
# A number is an active result; 0 = inactive; ? = inconclusive; - = not tested or not shown. Most compounds without a hit are left out; they make up all but 2.2% or so of the library.
SMILES,TWEAK Fn14 block,HSP90 refold inh,LGR2 antag,TROY signal inh
O=c1cnc2ccccc2n1Cc1ccc(Br)cc1,0,0,0,0
Cc1ccc(O)c(-c2[nH]ncc2C(=O)c2ccc(Cl)cc2)c1,0,0,0,0
COc1ccc(NC(=O)N[C@@H]2CC[C@@H](CCNS(=O)(=O)c3ccccc3F)O[C@H]2CO)cc1,-,-,0,-
COc1ccc2c3c(n(C)c2c1)[C@H](CO)N(C(=O)c1ccncc1)CC31CN(S(C)(=O)=O)C1,-,-,0,-
CC(C)C(=O)Nc1cccc(NC(=O)c2ccc(Cl)cc2Cl)c1,0,0,0,56
Cc1cccc(C)c1-n1c(C)cc(/C=N\Nc2ccc([N+](=O)[O-])cn2)c1C,80,0,-,-
CC1N(C)c2cc(NC(=O)c3ccco3)ccc2C1(C)C (stereo not drawn),0,0,0,53
O=[N+]([O-])c1ccccc1-c1ccc(/C=N/n2cnnc2)o1,0,0,-,0
Cc1ccc(NC(=O)c2cc3ccccc3oc2=O)cc1S(=O)(=O)N(C)C,102.0,38.4,-,90.3
CC(=O)c1ccc2c(c1)CC1(C2)Cc2cc3c(cc2C1)C(=O)CC3 (stereo not drawn),57,-,0,51
C=CC[C@@H](CC(=O)N(CCO)Cc1ccccc1)C(=O)N[C@@H](COC(=O)[C@@H](CC=C)Cc1ccc(F)cc1)Cc1c[nH]c2ccccc12,57.4,-,0,0
CN(C)CC(C(=O)c1ccccc1)c1ccccc1 (stereo not drawn),79,0,-,0
O=C(NCCS(=O)(=O)NCc1ccccc1)c1ccc2c(c1)OCO2,0,-,0,0
COc1cc(Cn2c3ccc(NC(=S)NCc4ccc(C)cc4)cc3c(=O)n2C)ccc1F,73.4,-,0,58.5
O=[N+]([O-])c1ccc(Sc2ccncn2)c([N+](=O)[O-])c1,77,-,?,0
Cc1ccc(S(=O)(=O)c2c(N)n(CCCO)c3nc4ccccc4nc23)cc1,0,0,-,64
S=C(NCCN(C1CCCCC1)C1CCCC1)Nc1cccc(Cl)c1,0,0,0,0
CCCc1cc(=O)[nH]c(SCC)n1,0,0,-,0
CC(=O)Nc1ccc(/C=N/Nc2nncc3ccccc23)cc1,0,0,0,0
S=c1nccc(-c2ccc3c(c2)CCO3)[nH]1,0,0,0,0
CCC(=O)Oc1oc(-c2ccccc2)nc1C=Nc1ccc(C)cc1,0,0,0,72.0
COc1ccc(CC(=O)N/N=C/c2cc(Br)cs2)cc1OC,66.9,0,0,0
c1cc(-c2cc3cc(N4CCOCC4)ccc3o2)cs1,65.2,-,0,0
C[C@@H]1CN([C@@H](C)CO)C(=O)c2cc(C#CC3CC3)cnc2O[C@@H]1CN(C)C(=O)c1ccccc1,-,-,0,-
COc1ccccc1CNC(=O)C[C@@H]1C[C@@H]2c3cc(N(C)C)ccc3O[C@@H]2[C@H](CO)O1,-,-,0,-
SMILES,TWEAK Fn14 block,HSP90 refold inh,LGR2 antag,TROY signal inh
CCOC(=O)/C=C/C(=O)Nc1cc(S(=O)(=O)Nc2ccc(OC)cc2)ccc1N1CCOCC1,56,-,0,0
Cc1ccc(C(C(=O)NC2CCCCC2)N(Cc2cccnc2)C(=O)c2csnn2)cc1 (stereo not drawn),92,0,0,0
C=CCN=C1NN=C(c2cc(C)n(CCOC)c2C)CS1,0,0,?,0
Cc1onc(-c2ccc3c(c2)OCO3)c1-c1ccc2[nH]ccc2c1,62,0,0,0
N#Cc1cc(-c2ccccc2)nc(Oc2ccc(Cl)cc2)n1,50.1,0,0,0
CN1c2ccc(-c3ccccc3F)cc2[C@H]2[C@H](CCN2C(=O)Nc2ccc(F)cc2)[C@H]1CO,-,-,0,-
COC(=O)/C(=C1/Oc2cc(C)oc(=O)c2S1)C(F)(F)F,98,0,0,0
Cc1ccc(C)c(NC(=O)CSc2nc3nc(-c4cccs4)cc(C(F)(F)F)c3c(=O)[nH]2)c1,0,0,0,53
C[C@@H]1CN([C@@H](C)CO)C(=O)c2cccc(NS(=O)(=O)c3ccc(F)cc3)c2O[C@@H]1CN(C)C(=O)Nc1ccc2c(c1)OCO2,-,-,0,-
Cc1nc(Nc2ccc3c(c2)OCCO3)c2oc3ccccc3c2n1,0,0,-,0
COc1cc(NC(=O)COc2ccc(Cl)cc2)ccc1NC(=O)C(C)C,0,0,0,0
CCOc1nc(NCCc2ccc(OC)c(OC)c2)nc(N2CCN(c3ccc(OC)cc3)CC2)n1,0,0,-,0
Cc1ccc(/C=N/NC(=O)Cn2nnc(N)n2)o1,87,0,0,0
C[C@H]1CN([C@@H](C)CO)C(=O)c2cc(NS(=O)(=O)c3ccc(Cl)cc3)ccc2O[C@@H]1CN(C)Cc1ccc(C(F)(F)F)cc1,-,-,0,-
CC(C)C(=O)Nc1ccc2c(c1)C(=O)N(C)[C@@H]1CC[C@H](CC(=O)NC3CCCC3)O[C@@H]1CO2,-,-,0,-
COC(=O)C1CCN(C(=O)CCCOc2ccccc2)CC1,50.6,0,-,0
COc1ccc(C(=O)NCCC2=CCCCC2)cc1OC,0,0,-,0
OC[C@@H]1CN(Cc2ccccc2)C[C@H](n2cnc3c(NCc4ccc(F)cc4)ncnc32)O1,0,-,0,0
Cc1ccc(-c2cn(-c3ccccc3)c(SCC(=O)NC3CCS(=O)(=O)C3)n2)cc1C (stereo not drawn),0,0,0,52
CC(C)NC(=O)N1[C@H](CN(C)C(=O)c2ccccc2)[C@@H](c2ccccc2)[C@@H]1CO,-,-,0,-
CNC(=O)C[C@@H]1CC[C@@H]2[C@@H](COc3ccc(NC(=O)c4ccc(OC)cc4)cc3C(=O)N2C)O1,-,-,0,-
Fc1ccc(-n2nnc(-c3cccnc3Cl)n2)cc1,0,0,0,0
COc1ccc(NS(=O)(=O)c2cc(NC(=O)CCSc3ccccc3)ccc2OC)cc1,58,0,0,0
c1ccc(C2=NNC(=NC3CC3)SC2)cc1,63,0,-,0
CCOc1cc(/C=N/N=C/c2ccc(O)c(OCC)c2)ccc1O,0,0,0,0
SMILES,TWEAK Fn14 block,HSP90 refold inh,LGR2 antag,TROY signal inh
O=C(Nc1cccc(-c2cnc3ccccc3n2)c1)c1ccco1,0,0,-,-
Cc1ccc(-c2nn3c(C)nnc3c3ccccc23)cc1S(=O)(=O)NC(C)c1ccccc1 (stereo not drawn),58,0,-,0
Nc1ncc([N+](=O)[O-])c(Oc2ccccc2F)n1,0,0,0,0
COc1ccccc1C1/C(=C(/O)c2cnn(-c3ccccc3)c2C)C(=O)C(=O)N1CCN(C)C (stereo not drawn),0,-,0,0
O=S(=O)(N[C@@H]1CC[C@H](CCn2cc(-c3cccc(F)c3)nn2)O[C@@H]1CO)c1ccc(F)cc1,-,-,0,-
CCOC(=O)Cc1csc(NC(=O)c2cccs2)n1,0,0,-,0
CCN1C(=O)/C(=C\c2nc3ccccc3c(=O)n2-c2ccccc2)c2ccccc21,57,0,0,0
